Our source for the cytotoxicity call values is the antibiotic and cytotoxicity screens of Wong et al. (2023).

SMILES strings stand for the structures. In all, about 39,000 compounds went through this assay and about 3,300 (8.5%) were called active. The entries come from a sample that favours actives as a whole.

The test system of this experiment is HepG2. The experiment is described as follows: cytotoxicity call (relative viability < 0.9). Conditions: 10 µM.
As to `C[C@@H]1CN([C@H](C)CO)C(=O)Cc2cc(NC(=O)CCC(F)(F)F)ccc2O[C@@H]1CN(C)Cc1ccc(Cl)c(Cl)c1`, the cytotoxicity call is “inactive”.
Take `C[C@@H]1CN([C@@H](C)CO)C(=O)c2cccc(NC(=O)c3nc4ccccc4s3)c2O[C@@H]1CN(C)Cc1ccc(C(=O)Nc2ccccc2N)cc1`: the cytotoxicity call is “active”.
With `C[C@H](CO)N1C[C@H](C)[C@@H](CN(C)S(=O)(=O)c2cccs2)Oc2ccc(NC(=O)Cc3ccccc3)cc2C1=O` the entry was “inactive”; with `C[C@@H]1CN([C@@H](C)CO)C(=O)Cc2cc(NC(=O)CCCCCC(=O)Nc3ccccc3N)ccc2O[C@H]1CN(C)Cc1ccc(C(F)(F)F)cc1`, “inactive”; with `CN1C(=O)[C@@H](O)N(c2ccccc2)C1=O`, “inactive”.
With `O=C(CN1CCOCC1)NCC[C@@H]1CC[C@@H](NC(=O)c2ccccc2F)[C@@H](CO)O1` the entry was “inactive”.
The value for `C[C@H]1CN([C@@H](C)CO)S(=O)(=O)c2ccc(C#CCN(C)C)cc2O[C@H]1CN(C)S(=O)(=O)c1cccc(F)c1` was “inactive”.
Turning to `Cc1n[nH]c(C)c1S(=O)(=O)N1CCCC1`, the cytotoxicity call is “inactive”.
The value for `C[C@@H]1CCCCO[C@@H](CN(C)C(=O)NC2CCCCC2)[C@@H](C)CN([C@H](C)CO)C(=O)c2cc(NC(=O)NC3CCCCC3)ccc2O1` was “inactive”; that for `C[C@H]1CN([C@@H](C)CO)C(=O)c2cc(NC(=O)Nc3ccc(C(F)(F)F)cc3)ccc2O[C@H]1CN(C)Cc1ccc(Oc2ccccc2)cc1` was “active”.
The value for `C[C@@H]1CCCCO[C@H](CN(C)C(=O)Nc2ccc(C(F)(F)F)cc2)[C@H](C)CN([C@@H](C)CO)C(=O)c2cc(NC(=O)Nc3cccc4ccccc34)ccc2O1` was “inactive”; that for `COc1ccc(NC(=O)N(C)C[C@H]2Oc3c(NC(=O)c4ccc(-c5nccs5)cc4)cccc3C(=O)N([C@@H](C)CO)C[C@@H]2C)cc1` was “inactive”; that for `C[C@H](CO)N1C[C@H](C)[C@@H](CN(C)C(=O)Cc2ccccc2)OCCCC[C@H](C)Oc2ccc(NC(=O)Nc3ccc4c(c3)OCO4)cc2C1=O` was “inactive”.
Take `CC=Cc1ccc(OC)cc1`: the cytotoxicity call is “active”.
For `COC(=O)CN(C)c1nnc(N)s1`, the cytotoxicity call was “inactive”.
With `C[C@@H]1CN([C@H](C)CO)C(=O)c2cc(NC(=O)Nc3ccc(F)cc3)ccc2O[C@@H]1CN(C)CC1CCCCC1`, the cytotoxicity call is “inactive”.
In the case of `C[C@H]1CN([C@@H](C)CO)C(=O)c2cc(-c3ccc(F)cc3)cnc2O[C@H]1CN(C)C(=O)Cc1ccccn1`, the cytotoxicity call was “inactive”.
With `CC(C)NC(=O)N(C)C[C@H]1Oc2ccc(NC(=O)Cc3ccccc3)cc2CC(=O)N([C@@H](C)CO)C[C@H]1C` the entry was “inactive”.
With `O=C(C[C@H]1CC[C@H]2[C@@H](COC[C@H](O)CN2S(=O)(=O)c2cccc(Cl)c2)O1)NCCCN1CCOCC1` the entry was “inactive”; with `CN1CCC(=C2c3ccccc3C=Cc3ccccc32)CC1.Cl`, “active”.
In the case of `C[C@H]1CCCCO[C@H](CN(C)Cc2ccccc2)[C@@H](C)CN([C@@H](C)CO)C(=O)c2cc(NC(=O)Nc3cccc4ccccc34)ccc2O1`, the cytotoxicity call was “active”.
With `CO[C@@H]1CN(C)C(=O)c2ccc(NC(=O)c3ccccc3)cc2OC[C@H](C)N(C(=O)CN(C)C)C[C@@H]1C` the entry was “inactive”; with `c1ccc(-c2nc(C34CC5CC(CC(C5)C3)C4)cs2)cc1`, “inactive”.
The value for `C[C@H](CO)N1C[C@H](C)[C@@H](CN(C)C(=O)Nc2ccc(F)cc2)Oc2c(NC(=O)Nc3cccc4ccccc34)cccc2C1=O` was “inactive”.
With `C[C@@H]1CN([C@@H](C)CO)C(=O)c2cc(NC(=O)Nc3ccc(F)cc3)ccc2O[C@@H](C)CCCCO[C@H]1CN(C)S(=O)(=O)c1ccccc1`, the cytotoxicity call was “inactive”.
In the case of `COc1ccc(S(=O)(=O)Nc2ccc3c(c2)[C@@H]2C[C@H](CC(=O)NCC4CC4)O[C@@H](CO)[C@@H]2O3)cc1`, the cytotoxicity call was “inactive”.
With `COc1ccccc1S(=O)(=O)N(C)C[C@H]1OCc2cn(nn2)CCCC(=O)N([C@@H](C)CO)C[C@@H]1C` the entry was “inactive”.
With `COc1cccc(NC(=O)N(C)C[C@H]2Oc3cc(C#CC4(O)CCCC4)ccc3S(=O)(=O)N([C@@H](C)CO)C[C@H]2C)c1` the entry was “inactive”; with `C[C@H](CO)N1C[C@H](C)[C@H](CN(C)Cc2ccc(-c3ccccc3)cc2)Oc2ccc(NS(=O)(=O)c3ccccc3)cc2CC1=O`, “active”.
With `COc1ccc(NC(=O)N(C)C[C@@H]2Oc3ccc(NC(=O)Nc4cccc5ccccc45)cc3CC(=O)N([C@H](C)CO)C[C@H]2C)cc1` the entry was “inactive”; with `COc1cccc(-c2ccc3c(c2)O[C@@H](CN(C)Cc2cncnc2)[C@@H](C)CN([C@@H](C)CO)S3(=O)=O)c1`, “inactive”; with `COc1ccc(CN(C)C[C@H]2OCCCC[C@@H](C)Oc3ccc(NC(=O)Nc4cccc5ccccc45)cc3C(=O)N([C@@H](C)CO)C[C@@H]2C)cc1`, “inactive”.
In the case of `C[C@H](CO)N1C[C@H](C)[C@@H](CN(C)C(=O)Nc2cccc(Cl)c2Cl)OCc2ccccc2-c2c(n(C)c3ccccc23)C1=O`, the cytotoxicity call was “active”.
For the molecule `Cc1noc(C)c1S(=O)(=O)Nc1ccc2c(c1)CC(=O)N([C@H](C)CO)C[C@@H](C)[C@@H](CN(C)S(=O)(=O)c1ccc(Cl)cc1)O2`, the cytotoxicity call is “inactive”.
On to `C[C@@H]1CN([C@H](C)CO)C(=O)c2cc(-c3cccc(C(=O)N(C)C)c3)cnc2O[C@H]1CN(C)S(=O)(=O)c1cccc(F)c1`, for which the cytotoxicity call is “inactive”.
With `COc1ccc(S(=O)(=O)N(C)C[C@H]2OCCCC[C@@H](C)Oc3ccc(NS(=O)(=O)c4cn(C)cn4)cc3C(=O)N([C@@H](C)CO)C[C@@H]2C)cc1` the entry was “inactive”; with `Cc1noc(C)c1S(=O)(=O)Nc1ccc2c(c1)CC(=O)N([C@H](C)CO)C[C@H](C)[C@H](CN(C)CC1CC1)O2`, “inactive”.
For `COc1cccc(NC(=O)N[C@H]2CC[C@@H](CC(=O)N3CCOCC3)O[C@@H]2CO)c1`, the cytotoxicity call was “inactive”.
The value for `C[C@@H]1CCCCO[C@@H](CN(C)Cc2ccc(Cl)c(Cl)c2)[C@H](C)CN([C@@H](C)CO)C(=O)c2cc(NS(=O)(=O)c3ccccc3)ccc2O1` was “active”; that for `O=c1c(-c2ccc(O)cc2)coc2c([C@H]3O[C@H](CO)[C@@H](O)[C@H](O)[C@H]3O)c(O)ccc12` was “inactive”.
Regarding `O=C(CCCCCCC(=O)Nc1ccc([C@@H]2O[C@H](CSc3ccncc3)C[C@H](c3ccccc3)O2)cc1)NO`, the cytotoxicity call is “inactive”.
With `C[C@H](CO)N1C[C@H](C)[C@H](CN(C)Cc2ccc(C(F)(F)F)cc2)OCCCC[C@H](C)Oc2ccc(NS(=O)(=O)c3cccs3)cc2C1=O` the entry was “active”.
The value for `C[C@@H]1CN([C@H](C)CO)C(=O)c2cc(NS(=O)(=O)c3ccccc3)ccc2O[C@H]1CN(C)C(=O)Nc1cccc2ccccc12` was “inactive”; that for `C[C@@H]1CN([C@H](C)CO)C(=O)Cc2cc(NC(=O)Nc3ccc(C(F)(F)F)cc3)ccc2O[C@@H]1CN(C)Cc1ccc(C(=O)Nc2ccccc2N)cc1` was “active”; that for `C[C@H](CO)N1C[C@H](C)[C@H](CN(C)Cc2ccc(C(F)(F)F)cc2)OCCCC[C@H](C)Oc2ccc(NC(=O)CCC(F)(F)F)cc2C1=O` was “inactive”.
The value for `COc1ccc(CN(C)C[C@H]2OCCCC[C@H](C)Oc3ccc(NC(=O)Nc4ccc(F)cc4)cc3C(=O)N([C@H](C)CO)C[C@@H]2C)cc1` was “inactive”.
As for `CN1[C@@H]2Cn3c(ccc(-c4ccccc4)c3=O)[C@H]1[C@@H](C(=O)NCCCN1CCOCC1)[C@@H]2CO`, the cytotoxicity call was “inactive”.
The value for `C[C@@H]1CN([C@@H](C)CO)C(=O)c2cccc(NC(=O)Nc3ccc4c(c3)OCO4)c2O[C@H]1CN(C)Cc1ccc(Oc2ccccc2)cc1` was “inactive”.
The value for `COC(=O)c1cn(CC(N)=O)c2ccccc12` was “inactive”; that for `COc1ccc(S(=O)(=O)N(C)C[C@@H]2OCCCC[C@H](C)Oc3ccc(NC(=O)Nc4ccccc4)cc3C(=O)N([C@H](C)CO)C[C@@H]2C)cc1` was “inactive”; that for `C[C@@H]1CN([C@H](C)CO)C(=O)c2cc(NC(=O)Nc3cccc4ccccc34)ccc2O[C@H]1CN(C)Cc1ccc(Oc2ccccc2)cc1` was “active”.
Take `C[C@@H]1CN([C@H](C)CO)C(=O)c2cc(-c3cccnc3)cnc2O[C@H]1CN(C)Cc1ccc(Oc2ccccc2)cc1`: the cytotoxicity call was “inactive”.
The value for `C[C@@H]1CCCCO[C@@H](CN(C)S(=O)(=O)c2ccc(Cl)cc2)[C@@H](C)CN([C@@H](C)CO)C(=O)c2cc(NC(=O)C3CCCCC3)ccc2O1` was “inactive”; that for `CC(C)C[C@@H]1NC(=O)[C@@H]2C[C@H](C(=O)NCCCCCCN(C)C)[C@H](c3cccc(OCCO)c3)N2C1=O` was “inactive”; that for `C[C@@H]1CN([C@@H](C)CO)C(=O)c2cc(C#CC3(O)CCCC3)cnc2O[C@H]1CN(C)C(=O)Cc1ccncc1` was “inactive”.
The value for `COc1ccc(CN(C)C[C@@H]2OCCCC[C@H](C)Oc3ccc(NC(=O)Nc4cccc5ccccc45)cc3C(=O)N([C@@H](C)CO)C[C@@H]2C)cc1` was “inactive”; that for `CSc1scc(-c2cc(Cl)cc(Cl)c2)c1C#N` was “inactive”.
On to `COc1ccc(CN(C)C[C@@H]2OCCCC[C@H](C)Oc3ccc(NS(=O)(=O)c4ccc(Cl)cc4)cc3C(=O)N([C@H](C)CO)C[C@@H]2C)cc1`, for which the cytotoxicity call was “active”.
With `C[C@H](CO)N1C[C@H](C)[C@@H](CN(C)C(=O)Nc2cccc3ccccc23)Oc2c(NC(=O)Nc3cccc4ccccc34)cccc2C1=O` the entry was “inactive”; with `O=C1c2c(O)cc(CO)cc2C(OC2OC(CO)C(O)C(O)C2O)c2cccc(OC3OC(CO)C(O)C(O)C3O)c21` (stereo unspecified) [CASANTHRANOL [cascaroside A shown] ], “inactive”.
With `C[C@@H]1CCCCO[C@@H](CN(C)Cc2ccc(C(=O)O)cc2)[C@H](C)CN([C@H](C)CO)C(=O)c2cc(NC(=O)CCC(F)(F)F)ccc2O1` the entry was “active”; with `C[C@@H]1CN([C@H](C)CO)C(=O)c2cc(NC(=O)Cc3cn(C)c4ccccc34)ccc2O[C@H]1CN(C)C(=O)Nc1cccc2ccccc12`, “inactive”; with `C[C@H]1CN([C@@H](C)CO)C(=O)c2cc(NS(=O)(=O)c3ccc(F)cc3)ccc2O[C@H]1CN(C)Cc1ccc(Cl)c(Cl)c1`, “inactive”.
The value for `C[C@@H]1CN([C@@H](C)CO)C(=O)c2cc(C#CCN(C)C)cnc2O[C@H]1CN(C)S(=O)(=O)c1cn(C)cn1` was “inactive”; that for `CC(C)NC(=O)Nc1cccc2c1O[C@@H](CN(C)C(=O)Nc1ccc3c(c1)OCO3)[C@@H](C)CN([C@H](C)CO)C2=O` was “inactive”.
Turning to `CCC1(O)CC2CN(CCc3c([nH]c4ccccc34)C(C(=O)OC)(c3cc4c(cc3OC)N(C=O)C3C(O)(C(=O)OC)C(OC(C)=O)C5(CC)C=CCN6CCC43C65)C2)C1.O=S(=O)(O)O` (stereo unspecified), the cytotoxicity call is “active”.
